Results: PubChem BioAssay
Values without a mark were called inactive. Active and inactive are the calls of the source. Unless noted, no stated cut-off is given here; in the data, active means inhibition above about 36%; inactive means the rest.

How the values were obtained:
[1] = tested on: transactivating tegument protein VP16 (Human herpesvirus 1); experiment: compounds suppressing VP16-driven luciferase signal – cell-based, luminescence, single concentration, counter-screen for SRC2 inhibitor project (AID 652007); settings: cell-based VP16 transactivation luciferase reporter, at 8.9 µM, hits give high values
[2] = molecular target: Nuclear receptor coactivator 2 (Homo sapiens) (UniProt Q15596); experiment: inhibition of GAL4-SRC2 driven luciferase expression – cell-based, luminescence, HEK293, triplicate, confirmation (AID 652008;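 active means mean inhibition above 46.5%, the solvent-only control mean plus 3 SD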;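 further: 0% = DMSO-treated cells and 100% = Gossypol at 36 µM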); settings: HEK293 GAL4-SRC2 luciferase reporter, at 8.9 µM, hits give high values
Sequence of Nuclear receptor coactivator 2 (Homo sapiens) (Q15596 whole entry, looked up, the tested form may be a part): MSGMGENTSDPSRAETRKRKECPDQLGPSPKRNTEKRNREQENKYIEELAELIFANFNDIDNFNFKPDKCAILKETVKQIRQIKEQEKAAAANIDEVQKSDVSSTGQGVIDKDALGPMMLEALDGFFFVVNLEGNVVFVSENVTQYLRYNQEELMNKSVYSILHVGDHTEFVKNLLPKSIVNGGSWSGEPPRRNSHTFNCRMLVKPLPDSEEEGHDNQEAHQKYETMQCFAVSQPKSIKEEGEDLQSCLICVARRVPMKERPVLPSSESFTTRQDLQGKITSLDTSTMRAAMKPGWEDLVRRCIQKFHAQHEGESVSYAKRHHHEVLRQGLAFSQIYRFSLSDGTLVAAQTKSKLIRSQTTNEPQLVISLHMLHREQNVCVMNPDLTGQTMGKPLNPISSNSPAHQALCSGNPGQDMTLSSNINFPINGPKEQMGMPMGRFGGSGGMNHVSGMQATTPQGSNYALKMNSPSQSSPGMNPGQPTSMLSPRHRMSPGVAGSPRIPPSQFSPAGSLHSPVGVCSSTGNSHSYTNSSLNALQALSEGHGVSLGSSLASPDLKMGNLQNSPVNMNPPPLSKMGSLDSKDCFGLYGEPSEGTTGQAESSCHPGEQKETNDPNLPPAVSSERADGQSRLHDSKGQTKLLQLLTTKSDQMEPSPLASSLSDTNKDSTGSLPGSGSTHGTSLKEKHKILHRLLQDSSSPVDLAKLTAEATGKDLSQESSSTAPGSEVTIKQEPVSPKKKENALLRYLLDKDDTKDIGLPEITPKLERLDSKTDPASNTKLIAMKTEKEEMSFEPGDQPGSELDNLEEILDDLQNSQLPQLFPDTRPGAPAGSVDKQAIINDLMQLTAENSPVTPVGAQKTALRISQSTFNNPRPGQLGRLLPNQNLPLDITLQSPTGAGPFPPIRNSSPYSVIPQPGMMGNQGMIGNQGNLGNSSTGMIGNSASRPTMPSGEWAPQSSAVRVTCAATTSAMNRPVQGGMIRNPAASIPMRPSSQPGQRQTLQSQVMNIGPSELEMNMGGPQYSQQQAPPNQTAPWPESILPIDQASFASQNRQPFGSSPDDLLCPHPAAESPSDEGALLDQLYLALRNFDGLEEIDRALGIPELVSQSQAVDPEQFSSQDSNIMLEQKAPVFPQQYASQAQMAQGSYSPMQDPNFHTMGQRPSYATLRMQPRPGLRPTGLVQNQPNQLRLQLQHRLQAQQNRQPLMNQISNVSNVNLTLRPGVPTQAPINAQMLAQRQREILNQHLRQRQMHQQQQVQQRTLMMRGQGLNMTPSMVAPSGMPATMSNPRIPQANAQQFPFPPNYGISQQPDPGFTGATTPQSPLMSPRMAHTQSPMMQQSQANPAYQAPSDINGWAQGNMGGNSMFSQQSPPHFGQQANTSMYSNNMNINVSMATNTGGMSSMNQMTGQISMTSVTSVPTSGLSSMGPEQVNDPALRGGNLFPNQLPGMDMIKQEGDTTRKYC

| SMILES | inhibition [1] | inhibition [2] |
| --- | --- | --- |
| CN(Cc1cc(Cl)cc(Cl)c1)CC(C(=O)c1ccccc1)c1ccccc1 (centres undefined) | 25% | 47.9% (active) |
| O=C(CCCN1C(=O)/C(=C/c2ccc3c(c2)OCO3)SC1=S)Nc1ccc(C(=O)O)cc1 | 53.6% (active) | 36.2% |
| O=C(NN1CCOCC1)c1ccco1 | -7.57% | -31.5% |
| Oc1ccc(N=Nc2ccc3c(c2)OCCO3)c2ncccc12 | -13.1% | 13.6% |
| CC[n+]1cccc(-c2nc3ccccc3s2)c1 | 9.34% | 13% |
| CCOc1cccc(NC(=O)C2CCCN(S(=O)(=O)c3ccc(OC)cc3)C2)c1 (centres undefined) | -26.5% | -6.98% |
| Cc1ccc2c(c1)nnn2C1CCN(CC(=O)N(c2ccccc2)c2ccccc2)CC1 | 14.5% | 33.7% |
| COc1ccc(OC)c(-n2nnnc2SCC(=O)Nc2cc(C)ccc2OC)c1 | -22.1% | 2.63% |
| Cn1c(=O)c2[nH]c(CCCc3ccc([N+](=O)[O-])cc3)nc2n(C)c1=O | -19.8% | 5.32% |
| CCc1ccc(/C=C2\SC(=S)N(CCC(=O)NC3=NCCS3)C2=O)cc1 | -67.3% | 75% (active) |
| Cc1ccc(S(=O)(=O)c2nc(NCCN(C)C)sc2Cl)cc1 | -5.23% | 28.4% |
| O=C(CCCN1C(=O)/C(=C/c2ccccc2Cl)SC1=S)Nc1ccccn1 | 25.5% | 43.8% |
